hcGAS lum: inhibitors of human cGAS. Q8N884. recombinant h-cGAS, ATP depletion, Kinase-Glo luminescence. inhibition, % at 12.5 µM. hit rate 0.081% among 290,000. AID 1259398
Target sequence (Q8N884 whole entry, looked up): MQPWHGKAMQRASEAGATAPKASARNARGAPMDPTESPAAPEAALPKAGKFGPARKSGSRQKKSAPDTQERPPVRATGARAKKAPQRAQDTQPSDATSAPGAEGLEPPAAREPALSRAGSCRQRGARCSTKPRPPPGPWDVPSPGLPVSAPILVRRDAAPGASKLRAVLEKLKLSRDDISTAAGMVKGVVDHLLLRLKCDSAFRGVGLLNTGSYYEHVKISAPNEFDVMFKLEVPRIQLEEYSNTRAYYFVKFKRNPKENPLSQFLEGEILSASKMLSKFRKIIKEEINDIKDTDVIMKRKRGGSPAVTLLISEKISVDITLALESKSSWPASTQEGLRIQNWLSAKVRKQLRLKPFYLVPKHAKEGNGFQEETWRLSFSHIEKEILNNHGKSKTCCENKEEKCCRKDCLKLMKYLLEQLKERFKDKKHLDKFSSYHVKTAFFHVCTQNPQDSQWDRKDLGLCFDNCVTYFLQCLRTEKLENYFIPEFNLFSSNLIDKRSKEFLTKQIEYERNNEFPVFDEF
mcGAS lum: mouse cGAS inhibition by luminescence; Q8C6L5; recombinant cGAS, Kinase-Glo ATP depletion luminescence; inhibition, % at 12.5 µM; hit rate 0.15% among 160,000
NPYLR7 agonist: activates Aedes aegypti NPYLR7 receptor; HEK293T NPYLR7/Galpha15, GCaMP6s calcium fluorescence; hit rate 0.15% among 270,000; activation, % at 10 µM; in the data active = activation above about 40%
Large screens that a line does not name were inactive; ! = not confirmed by another sample. Compounds with a hit are over-represented: about 0.24% of the library has one in this group of screens. Cut-off read from the data, not from the text of the source, unless noted: active = inhibition above about 40%; inactive = the rest.

CCOc1cc(/C=C2\C(=N)N3N=CSC3=NC2=O)cc(Br)c1OC(=O)c1ccccc1	NPYLR7 agonist 74 (no result: mcGAS lum)
O=c1c2ccccc2oc2ccccc12	none
O=C1C(Cl)=CC(=NS(=O)(=O)c2ccccc2)C(Cl)=C1Cl	hcGAS lum 59, mcGAS lum 59
O=C(NC1CSc2c1nc1ccccc1c2C(=O)O)c1ccccc1 (stereo not given)	hcGAS lum 41 (no result: mcGAS lum)
CCOC(=O)c1sc(NC(=O)CC(C)C)nc1C	none (no result: mcGAS lum)
CCCN(Cc1ccsc1)CC(O)COc1ccccc1 (stereo not given)	mcGAS lum 40.6
CCN1/C(=C\C(=C2\C(=O)N(C)C(=S)N2C)c2ccccc2)Sc2ccccc21	none (no result: mcGAS lum)
COc1ccc(-c2csc(NC(=O)CN3CC(C)CC(C)C3)n2)c(OC)c1 (stereo not given)	none (no result: mcGAS lum)
Cc1ccccc1Cn1cccc1CN(Cc1ccccc1)C(=O)Nc1c(C)cccc1C	none
CCCC[n+]1c(C)cc(C=C2Sc3ccccc3N2CC)cc1C	NPYLR7 agonist 258 (no result: mcGAS lum)
O=C(O)CN1C(=O)/C(=C\c2cc([N+](=O)[O-])cc(Br)c2O)SC1=S	hcGAS lum 51, mcGAS lum 67, NPYLR7 agonist 81
CCN(CC)C(=O)Oc1ccc2c(ccn2Cc2ccccc2Cl)c1NC(=O)C12CC[C@@](C)(C(=O)O1)C2(C)C	none
CN(CC(=O)NC1(c2ccccc2)CCC1)c1ccc(Cl)cn1	none (no result: mcGAS lum)
COc1cc(C=C2N=C(c3cccc(Cl)c3)OC2=O)ccc1OCC(=O)N1CCOCC1	none (no result: mcGAS lum)
N=C1/C(=C\c2ccc(Br)o2)C(=O)N=C2SC(Cc3cccs3)=NN12	none (no result: mcGAS lum)
NC(=O)N/N=C\c1c[nH]c2ccccc12	none
Clc1cc2c(c(CSc3nnc(-c4ccccc4)o3)c1)OCOC2	none
CCCCN(CC(=O)Nc1c(-c2ccccc2)c(C)nn1-c1ccccc1C)S(=O)(=O)c1ccc(F)cc1	NPYLR7 agonist 48
COc1cccc(-c2nc3ccc(Cl)cn3c2NCc2ccccc2)c1	none
Oc1oc(-c2ccccc2Br)nc1C=Nc1ccccc1	NPYLR7 agonist 65 (no result: mcGAS lum)
CCCCN1CCC(CCC(=O)c2cc(Cl)c(N)cc2OC)CC1	none (no result: mcGAS lum)
Cc1cc(C=C2SC(N)=NC2=O)c(C)n1C1CC1	none (no result: mcGAS lum)
CC(=O)Nc1sc2c(c1-c1nc3ccccc3s1)CCN(Cc1ccccc1)C2	NPYLR7 agonist 196.8
COc1ccc(/C=C2/SC(=S)N(CC(=O)O)C2=O)cc1OC	none
C=CCOc1ccc(C=C(C#N)C(=O)c2ccc(OC)cc2)cc1	mcGAS lum 58
COC(=O)Cc1cc(=O)n2ccnc2[nH]1	none (no result: mcGAS lum)
CCOC(=O)N1CCN(c2ccc(/C=C(\C#N)c3nc4ccccc4[nH]3)o2)CC1	NPYLR7 agonist 102 (no result: mcGAS lum)
Oc1c(Cl)cc(Cl)c2ccc(N/N=C\c3ccc(OC(F)(F)F)cc3)nc12	none
O=C(O)CN1C(=O)/C(=C/c2cc(Br)c(O)c(Br)c2)SC1=S	NPYLR7 agonist 251
OC(COCc1ccccc1)CN(Cc1ccccc1)CC1CC(c2ccc(Cl)cc2)=NO1 (stereo not given)	none
N#Cc1cccc(C(=O)NCc2ccc(-c3ccc(Cl)cc3)o2)c1	none
NC(=NC1C2CC3CC(C2)CC1C3)Nc1ccc(I)cc1 (stereo not given)	NPYLR7 agonist 43 (no result: mcGAS lum)
COc1cccc(-c2nc3ccc(Br)cn3c2NCc2ccccc2)c1	mcGAS lum 89!
COc1ccccc1N1CCN(C(=O)CC(c2cccc(OC)c2OC)c2c[nH]c3ccccc23)CC1 (stereo not given)	none
CCCNC(=O)C1(C)CCCN(Cc2cccnc2)C1 (stereo not given)	none
COc1ccc(C=C(C#N)c2nc(-c3ccc(F)cc3)cs2)cc1O	none
CCCCc1ccc(C(=O)Nc2ccc(-n3nc(OCC(C)C)nc3-c3cccc(C(F)(F)F)c3)cc2)cc1	none
CC(C)(C)c1ccc(CN2CCN(S(N)(=O)=O)CC2)cc1	none
O=C(Cc1ccc2c(c1)CCC2)NCC1CCN(c2ccccc2)C1 (stereo not given)	NPYLR7 agonist 49
CCc1cnc(C)nc1NCc1cncn1CC(C)C	none (no result: mcGAS lum)
CCN(C(=O)c1sc(NC(=O)CCl)c(C#N)c1C)C1CCCCC1	none
Cc1ccc(C)c(Cn2c(=O)c3c(nc4n3CCCN4C3CCCCC3)n(C)c2=O)c1	none
Cc1ccc(N=Nc2sc3ccccc3c2O)cc1	none
S=c1[nH]nc(-c2cccs2)o1	none (no result: mcGAS lum)
CCCCc1ccc(C(=O)N2CCSC2c2cc(OC)cc(OC)c2)cc1 (stereo not given)	none
COc1cc(/C=C2/SC(=S)N(CC(=O)O)C2=O)cc(Br)c1O	none
Cc1cn2c3c(=O)n(CC(C)C)c(=O)n(C)c3nc2n1CC(C)C	none (no result: mcGAS lum)
CCN1C(=O)/C(=C/C=C2/Sc3ccccc3N2CC)SC1=Nc1ccccc1C	none

Source: PubChem BioAssay
